# PubChem BioAssay AID1851 (National Center for Advancing Translational Sciences (NCATS), 2009)
# Hit rate of the full screen: of about 16,000 compounds, about 5,700 (36%) were called active. Another 24% or so got no clear call; they are omitted. The list shows a part of the results. Values without a mark were called inactive. The call rests on the fitted dose curve; in most records, active means well fitted curve in the direction sought with a large enough effect; inconclusive means small, poorly fitted or top-dose-only effect, or effect the other way; inactive means no such curve, though single readings can be large or run the other way.
# Target: Cytochrome P450 1A2 (Homo sapiens) (UniProt P05177)
# Assay: Cytochrome panel assay with activity outcomes
# Conditions: recombinant CYP, pro-luciferin dealkylation, luminescence, p450-cyp1a2; series mostly up to 57.1 µM; activity, negative = inhibition: at the top concentration
# On the % scale 0 is the no-effect control and ±100 the full control effect.
# Chain of Cytochrome P450 1A2 (Homo sapiens) (P05177 whole entry, looked up): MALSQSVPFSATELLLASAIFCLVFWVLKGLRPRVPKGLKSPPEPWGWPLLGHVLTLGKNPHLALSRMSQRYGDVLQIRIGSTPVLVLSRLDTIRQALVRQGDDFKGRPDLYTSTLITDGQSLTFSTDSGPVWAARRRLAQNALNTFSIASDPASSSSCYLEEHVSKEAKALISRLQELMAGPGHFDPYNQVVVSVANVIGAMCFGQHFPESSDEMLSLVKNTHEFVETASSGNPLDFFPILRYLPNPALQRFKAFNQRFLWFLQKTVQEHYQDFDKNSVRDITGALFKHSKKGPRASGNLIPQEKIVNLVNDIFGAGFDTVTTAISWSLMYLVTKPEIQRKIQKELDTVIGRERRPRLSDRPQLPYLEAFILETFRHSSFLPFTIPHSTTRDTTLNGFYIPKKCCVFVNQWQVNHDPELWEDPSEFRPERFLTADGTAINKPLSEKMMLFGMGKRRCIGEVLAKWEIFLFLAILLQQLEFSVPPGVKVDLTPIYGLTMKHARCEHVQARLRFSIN
SMILES,AC50,"activity, negative = inhibition"
CC(C)[C@@H](C)/C=C\[C@@H](C)[C@@H]1CC[C@H]2C3=CC=C4C[C@@H](O)CC[C@]4(C)[C@H]3CC[C@]21C,,-8.17% [at 11.4 µM]
CP(=O)(O)CCCN,,-5.13%
Cc1ccc(S(=O)(=O)N[C@@H](CCCCN)C(=O)CCl)cc1,,3.11%
NS(=O)(=O)C[C-]1C=C[CH]([Sb-]([Cl])([Cl])([Cl])([Cl])[Cl])C=C1.c1ccncc1 (centres undefined),,-15.1% [at 11.4 µM]
COc1ccc2[nH]c(C(=O)c3ccccc3)cc2c1,100 nM (active),
c1cnc(N2CCC3(CCNCC3)CC2)nc1,,2.02%
COCCCN1CCN(c2nnc3n2-c2sc(Br)cc2C(c2ccccc2Cl)=NC3)CC1,,0.0974%
CN1Cc2c(ccc3c2OCO3)[C@@H]2[C@@H](O)Cc3cc4c(cc3[C@@H]21)OCO4,2510 nM (active),
Nc1nc(N)c2nc(CNc3ccc(C(=O)N[C@H](CCC(=O)O)C(=O)O)cc3)cnc2n1,,-19.4%
C[C@@H]1O[C@H](O[C@@H]2C=C3CC[C@H]4[C@@H](CC[C@]5(C)[C@@H](c6ccc(=O)oc6)CC[C@]45O)[C@@]3(C)CC2)[C@@H](O)[C@H](O)[C@@H]1O,,-2.13% [at 25.6 µM]
c1csc(CN2CCC3(CCNCC3)CC2)n1,,2.27%
OCc1cnc[nH]1,,2.94%
O=P(c1ccccc1)(c1ccccc1)N1CC2(CC2)CC(O)(c2ccccc2)C1 (centres undefined),,-19.7%
S=C(S)N1CCCC1,31600 nM (active),
NC(N)=Nc1ccc2[nH]c3c(c2c1)C[C@]1(O)[C@@H]2Cc4ccc(O)c5c4[C@]1(CCN2CC1CC1)[C@H]3O5,,9.9%
C[N+]1(C)CCN(c2ccccc2)CC1,,9.07%
CCCn1c(C)c(C(=O)c2cccc3ccccc23)c2ccccc21,2000 nM (active),
Cn1cnc(CCN)c1,,-2.55%
c1ccc(N2CCC3(CCNCC3)CC2)nc1,,-11.5%
NCC#Cc1ccccc1,3160 nM (active),
COCCNC(=S)N1C2CCC1CC(NC(=O)NC13CC4CC(CC(C4)C1)C3)C2 (centres undefined),inactive,
CC1=C(C)[N+](=O)C2(O)CCCCC2(C)N1[O-] (centres undefined),,12.4%
Cc1ccc(N(C)C(=O)Oc2cccc3ccc(C)nc23)cc1,12600 nM (active),
N/C(=N\N=C/c1ccc(-c2ccc(O)c(C(=O)O)c2)o1)N[N+](=O)[O-],,-7.3%

SMILES,AC50,"activity, negative = inhibition"
C[C@]1(C(=O)O)[C@@H]2CC[C@@H](O2)[C@@]1(C)C(=O)O,,5.07%
CCC1(CCSC(=N)N)C(=O)NC(=O)NC1=O,,-10.9% [at 2.29 µM]
Cc1cc(C(C)(C)C)cc(C)c1CC1=NCCN1,,-8.4% [at 25.6 µM]
O=C(Oc1ccccc1)N1CCC2(CCN(Cc3nccs3)CC2)CC1,,-4.58%
CCC1=C(C[C@H]2NCCc3cc(OC)c(OC)cc32)C[C@H]2c3ccccc3CCN2C1,,-6.07% [at 11.4 µM]
C[As+](C)(c1ccc(Br)c([N+](=O)[O-])c1)c1ccc(Br)c([N+](=O)[O-])c1.O=[N+]([O-])O,,-12.7% [at 11.4 µM]
COc1cc(N)c(Cl)cc1C(=O)N[C@@H]1CN2CCC1CC2,,-16.9%
Nc1nc(N)c(N=Nc2ccc([As](=O)(O)O)cc2)c(=O)[nH]1,,-14.9% [at 2.29 µM]
Oc1ccc2c3c1O[C@@H]1c4[nH]c5c(c4C[C@@]4(O)[C@@H](C2)N(CC2CC2)CC[C@]314)C[C@]1(O)[C@@H]2Cc3ccc(O)c4c3[C@@]1(CCN2CC1CC1)[C@H]5O4,inactive,
CCN(CC)CCn1ncc2c(N)ncnc21,,-6.04% [at 11.4 µM]
CC1(C)N=C(N)N=C(N)N1c1cccc(C(=O)Nc2ccc(S(=O)(=O)F)cc2)c1,,-15.8% [at 11.4 µM]
C[N+](C)(C)[C@H](Cc1c[nH]c(=S)[nH]1)C(=O)O,,-18.9% [at 11.4 µM]
O=c1cccc2n1CC1CNC[C@H]2C1,,-5.12% [at 25.6 µM]
CCN1C[C@@]2(COC)CC[C@H](OC)[C@]34[C@@H]1[C@]1(OCO[C@@]15C[C@@H](OC)C1C[C@H]3[C@H]5[C@@H]1OC)[C@H](O)[C@@H]24,,0.342% [at 25.6 µM]
C[C@@H]1O[C@H](OC2[C@@H](O)[C@H](O)C(O)[C@H](O)[C@H]2O)[C@@H](N)C[C@@H]1N=C(N)C(=O)O (some centres undefined),,1.22% [at 2.29 µM]
COC(=O)C[C@](O)(CCCC(C)(C)O)C(=O)O[C@@H]1C(OC)=C[C@]23CCCN2CCc2cc4c(cc2[C@H]13)OCO4,,-9.9%
COc1ccc(C(=O)c2c(C)n(CCN3CCOCC3)c3cc(I)ccc23)cc1,15800 nM (active),
O=C(Oc1ccccc1)N1CCC2(CC1)CN(C(c1ccccc1)c1ccccc1)C2,,-14.2%
CCN1CCN(c2ccc(NC(=O)C(C)C)cc2Cl)CC1,,-5.66%
N[C@H](CCCCCP(=O)(O)O)C(=O)O,,-15.1%
CC(C)N(CC[C@@](C(N)=O)(c1ccccc1)c1ccccn1)C(C)C,inactive,
c1cc(N2CCCC3(CCNCC3)C2)ccn1,,-4.56%
COc1ccn(C)c(=O)c1C#N,,-9.26% [at 25.6 µM]
OC(c1ccccc1)(c1ccccc1)C1CCCN1 (centres undefined),15800 nM (active),

SMILES,AC50,"activity, negative = inhibition"
C/C(=C\c1ccc(N(C)C)cc1)[N+](=O)[O-],1410 nM (active),
COc1cc2ccccc2c2cc([N+](=O)[O-])oc12,126 nM (active),
N[C@H](CCl)C(=O)O,,-4.47%
C[C@@]12CC[C@H](O)C[C@@H]1CC[C@@H]1[C@@H]2CC[C@@]2(C)[C@@H](C3=CC(=O)OC3)[C@H](O)C[C@]12O,,-18.3% [at 11.4 µM]
COc1ccc2[nH]c3c(c2c1)CCNC3,3160 nM (active),
COc1cc(CCN)c(OC)c(OC)c1,3160 nM (active),
COc1ccc(C(=O)NC2CC3CCCC(C2)N3CC(C)C)cc1OC (centres undefined),,-14%
CO[C@@H]([CH2][Hg])CN1C(=O)c2ccccc2S1(=O)=O.Cn1c(=O)c2nc[nH]c2n(C)c1=O,,-22% [at 2.29 µM]
NC1=Nc2ccccc2Oc2ccccc21,12600 nM (active),
O=C(O)C(O)(c1ccc(-c2ccccc2)cc1)c1ccc(-c2ccccc2)cc1,,-16.4% [at 11.4 µM]
C[C@@]12CC[C@H]3[C@@H](CC[C@@H]4C[C@H]5S[C@H]5C[C@]43C)[C@H]1CC[C@H]2O,25.1 nM (active),
CN1C(=O)C(=Cc2ccc(N3CCCCC3)o2)C(=O)N(C)C1=S,1580 nM (active),
CC(C)c1ccc2c(c1)c(SC(C)(C)C)c(CC(C)(C)C(=O)O)n2Cc1ccc(Cl)cc1,25100 nM (active),
c1ccc(N2CCCC3(CCNCC3)C2)cc1,,-16.7%
OC1(c2ccc(F)cc2)CCNC1 (centres undefined),,-3.59%
c1cncc(CNCCN2CCNCC2)c1,,6.05% [at 11.4 µM]
CS(=O)(=O)N1CCCC(C(=O)N2CCC3(CC2)OCCO3)C1 (centres undefined),,-9.06%
COC(=O)[C@@H](N)CCCN=C(N)N[N+](=O)[O-],,-23.3%
CC[C@H](C)C(=O)O[C@@H]1[C@H](O)[C@@H]2[C@H](CN3C[C@@H](C)CC[C@@H]3[C@@]2(C)O)[C@@H]2C[C@@]34O[C@@]5(O)[C@@H](OC(=O)[C@](C)(O)CC)CC[C@@]3(C)[C@H]5[C@H](OC(C)=O)[C@@H](OC(C)=O)[C@H]4[C@]12O,,-4.04% [at 25.6 µM]
C[C@@]12CC(=O)[C@H]3[C@@H](CCC4=CC(=O)CC[C@]43C)[C@H]1CCC2=O,,3.26% [at 25.6 µM]
N#CC(C#N)=Cc1cc(O)c(O)c(O)c1,,-7.18%
C[C@H]1CN(C2CCC(C#N)(c3ccc(F)cc3)CC2)CC[C@@]1(C(=O)O)c1ccccc1 (some centres undefined),inactive,
N[C@H](Cc1ccc2oc3cc(=O)c4ccccc4c-3nc2c1)C(=O)O,1260 nM (active),
COc1ccc2[nH]c3c(c2c1)CCN=C3C,1580 nM (active),

SMILES,AC50,"activity, negative = inhibition"
Cn1cc(C(=O)C(=O)N[C@H]2CN3CCC2CC3)c2ccccc21,15800 nM (active),
O=[As](O)(O)c1ccc(N=Nc2ccc(O)cc2)cc1,,-14.5% [at 11.4 µM]
OC(c1ccccc1)(c1ccccc1)C1CCNCC1,,-7.42% [at 25.6 µM]
COc1ccc2c(c[n+](C)c3c4cc5c(cc4ccc23)OCO5)c1OC,10000 nM (active),
COc1ccc2c3c([nH]c2c1)C(C)=NCC3,794 nM (active),
c1csc(CN2CC[C@@]3(CCCNC3)C2)n1,,-12.5%
Clc1cncc(N2CCNCC2)n1,2000 nM (active),
CN(C)CS/C(N)=N/[C@H](O)C(Cl)(Cl)Cl,,4.09% [at 2.29 µM]
C[C@@H](Cc1ccc(OCC(=O)O)cc1)NC[C@H](O)c1cccc(Cl)c1,inactive,
C[C@@H]1O[C@H]1P(=O)(O)O,,7.68%
C[C@H](Br)C(=O)N[C@H](CO)C(=O)O,,-13.1% [at 11.4 µM]
C[C@@H]1[C@@H]2Cc3ccc(O)cc3[C@@]1(C)CCN2CC1CC1,,-14.6%
CCOC(=O)[C@@H]1[C@@H]2c3ccccc3-c3ccccc3[C@H]2C[C@H]1O,631 nM (active),
C/C=C1\C[C@H](C)[C@@](O)(CO)C(=O)OCC2=CCN3CC[C@@H](OC1=O)[C@@H]23,,-2.57% [at 25.6 µM]
C[C@H](CC(C#N)(c1ccccc1)c1ccccc1)N1CCCCC1,,7.09% [at 2.29 µM]
COc1cc(/C=N/NC(=O)CN2CC(c3ccccc3)CC2=O)ccc1OC(=O)N(C)C (centres undefined),,-10.2%
CN(C)C(=O)Oc1ccc[n+](C)c1,,2.74%
CSCC[C@@H](N)P(C)(=O)O,,-11% [at 11.4 µM]
Nc1ccncc1,,-10.7%
Cc1ccc(-c2nc3ccccc3c(=O)n2-c2ncccc2C)cc1,,-12.2%
C[C@H]1C(=O)O[C@@H]2CCN3CC=C(COC(=O)[C@@](C)(O)[C@@]1(C)O)[C@H]23,,-3.43% [at 25.6 µM]
Cc1nc(-c2ccc(-c3ccc(C(=O)N4CCc5cc6c(cc54)C4(CCN(C)CC4)CO6)cc3)c(C)c2)no1,inactive,
